Laboratory results taken from PubChem BioAssay AID2551 (National Center for Advancing Translational Sciences (NCATS), 2010).
In all, about 310,000 compounds went through this assay and about 17,000 (5.5%) were called active. Another 11% or so got no clear call; they are omitted. Many of the other results were omitted from the sample, so actives are more common in it than they were. A number with no mark means an inactive call. Calls come from the whole dose curve; as a rule, active = well fitted inhibition curve with a large enough effect; inconclusive = small, poorly fitted or top-dose-only effect, or effect the other way; inactive = no such curve, though single readings can be large or run the other way.

Target: Nuclear receptor ROR-gamma (Mus musculus) (UniProt P51450)
Sequence (P51450 whole entry, looked up): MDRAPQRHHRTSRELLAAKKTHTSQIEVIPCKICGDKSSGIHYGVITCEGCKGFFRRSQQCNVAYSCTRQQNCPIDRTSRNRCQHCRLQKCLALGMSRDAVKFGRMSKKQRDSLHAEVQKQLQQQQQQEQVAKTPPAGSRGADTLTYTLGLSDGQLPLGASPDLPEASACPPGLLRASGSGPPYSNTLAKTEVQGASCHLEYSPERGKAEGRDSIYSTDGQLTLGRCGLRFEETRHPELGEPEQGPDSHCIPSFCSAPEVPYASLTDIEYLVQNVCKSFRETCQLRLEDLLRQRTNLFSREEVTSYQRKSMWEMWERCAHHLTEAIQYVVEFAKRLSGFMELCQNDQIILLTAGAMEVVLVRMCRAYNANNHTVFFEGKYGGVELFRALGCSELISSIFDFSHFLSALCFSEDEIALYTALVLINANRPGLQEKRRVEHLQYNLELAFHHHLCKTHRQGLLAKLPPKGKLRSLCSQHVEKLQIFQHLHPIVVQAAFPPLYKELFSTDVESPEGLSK
Test: qHTS for inhibitors of ROR gamma transcriptional activity; note: nearly all actives have a fitted effect of over 60% in size
Details: Drosophila S2 Gal4-RORgamma UAS-luciferase reporter, 20 h; series mostly up to 53.6 µM; activity change, negative = inhibition: at the top concentration
Text: NIH Molecular Libraries Probe Production Network [MLPCN] NIH Chemical Genomics Center [NCGC] MLPCN Grant: R03 DA026211-01 Assay Provider: Dan Littman, New York University Assay Overview: The retinoic acid-related orphan receptor (ROR) gamma is a transcription factor that has a central role in the differentiation of Th17 cells, a subset of T helper cells that secrete the inflammatory cytokines IL-17, IL-17F, and IL-22. Th17 cells have been implicated in graft versus host disease, autoimmune disease and asthma. ROR gamma is induced in naive T helper cells in the presence of TGF-beta combined with IL-6, IL-21, or IL-23, and thereafter directs the expression of the Th17 lineage cytokines. To study the mechanism of action of ROR gamma, an insect cell-based assay was screened. This Drosophila Schneider cell line was stably transfected with two vectors: a gene expressing a fusion of the Gal4 DNA binding domain and ROR gamma transactivation domain under the control of the metallothionine promoter and a Photinus luciferase reporter regulated by the Gal4 binding site enhancer, UAS. […] Small molecule inhibitors of ROR gamma activity are detected by a decrease in luciferase reporter activity.
Assay Protocol Summary: For screening, 600 cells in 4 uL/well were dispensed into white solid 1536-well plates (Grenier) using a solenoid-based dispenser. Following transfer of 23 nL compound or DMSO vehicle by a pin tool, the plates were incubated 1 hr at ambient temperature, and 1 uL/well copper sulfate (700 uM final concentration) was added. The plates were centrifuged 15 s at 1000 RPM and incubated 20 hr at ambient temperature. After addition of 1.5 uL Photinus luciferase detection reagent, the plates were incubated 10 min at ambient temperature and then read by an ViewLux (Perkin Elmer) to detect luminescence. Keywords: NIH Roadmap, MLPCN, MLI, MLSMR, qHTS, NCGC, qHTS, nuclear hormone receptor, retinoic acid-related orphan receptor, ROR gamma
% is set by controls: 0 for no effect and ±100 for the full control effect; potency is the fitted concentration of half-maximal effect.

Structure (SMILES) | activity change, negative = inhibition | Potency
CCc1nc(N2CCN(C(C)=O)CC2)c2c3c(sc2n1)CCCC3 | 27.6% | –
O=S(=O)(NC1CCCCC1N1CCCCC1)c1ccc(Cl)cc1 (stereo not given) | -5.75% | –
C=CCn1c(COc2ccccc2C)nnc1SCC(=O)O | -3.71% | –
CCOc1ccc(C(=O)Nc2cccc(SC)c2)cc1 | 17.7% | –
O=C(O)C[C@@H]1NC(=O)[C@H](Cc2ccccc2)NC1=O | -1.37% | –
NC(=O)C1CCN(C(=O)c2ccc3c(=O)n(Cc4cccc(Br)c4)c(=S)[nH]c3c2)CC1 | 5.31% | –
Cc1ccc(CNCc2ccc3c(c2)OCO3)c(C)c1 | -34.2% | –
CCOc1ccc(N(CC)S(=O)(=O)c2cccc3nsnc23)cc1 | -23.8% | –
O=C(C[n+]1ccccc1)N/N=C/c1ccc(O)cc1 | 0.902% | –
Cc1ccc(NC(=O)c2cc(-c3ccc(C)o3)nc3ccccc23)nc1 | -10.5% [at 0.365 µM] | –
CC1CC(c2ccccc2)n2nc(NC(=O)c3cccs3)nc2N1 (stereo not given) | – | 14.1 µM (active)
C/C(=N/NC(=O)c1ccc(Br)o1)c1ccc(C)o1 | -4.16% | –
Cc1ccc(Cl)cc1NC(=O)c1ccccn1 | -15.2% | –
COc1ccc(S(=O)(=O)n2cnc3ccccc32)c(C)c1 | 40% | –
COc1ccccc1C(=O)NC(=S)Nc1ccccc1N1CCCCC1 | – | 3.98 µM (active)
COC1=C(N2CCOCC2)C(=O)c2ccccc2C1=O | 4.55% | –
CC(C)=N/N=C1/NC(=O)C(Cc2ccccc2)S1 (stereo not given) | – | 2.51 µM (active)
CCOC(=O)c1cnc(-n2nc(C)cc2C)nc1NNc1cc(C)nc(-c2ccccc2)n1 | – | 0.1 µM (active)
CN(CCOc1ccc(CC2SC(=O)NC2=O)cc1)c1ccccn1 (stereo not given) | 15.6% | –
CCOc1ccc(/C=N/Nc2nncc(-c3ccccc3)n2)cc1OC | 11.4% | –
CCc1ccc(CNC(=O)C2CCCN(c3nc4ccccc4o3)C2)cc1 (stereo not given) | 24.5% | –
Cc1n[nH]c(=O)n1-c1ccc(Oc2ccccc2)cc1 | – | 2.82 µM (active)
O=C(NNC1=NCCC1)c1cccc(S(=O)(=O)N2CCCCC2)c1 | – | 12.6 µM (active)
O=C(NCc1cccc(Cl)c1)C1CCC(=O)N(C2CC2)C1 (stereo not given) | 1.36% | –
CCCc1nnc(NC(=O)c2cc(OC)cc(OC)c2)s1 | – | 11.2 µM (active)

Structure (SMILES) | activity change, negative = inhibition | Potency
COc1ccc(NS(=O)(=O)c2ccc(F)cc2F)cn1 | 0.367% | –
Oc1ccc(/C=N/Nc2nc(-c3ccccc3F)nc3ccccc23)c(O)c1 | – | 10 µM (active)
CC(C)OCCCNC(=O)CN1C(=O)/C(=C/c2ccccc2F)Oc2ccccc21 | -0.186% | –
CC(=O)c1c(N2CCN(c3ccc(F)cc3)CC2)nc(=S)n(-c2ccccc2)c1C | – | 14.1 µM (active)
CC(=O)c1ccc(N2CCN(CC(O)c3ccccc3)CC2)cc1 (stereo not given) | -14.4% | –
Cc1ccc(C)c(OCCC(=O)OCC(=O)N2CCN(c3ccccc3)CC2)c1 | 22.2% | –
Cc1nn(C)cc1CNC(=O)Nc1ccc(Cl)cc1 | 41.3% | –
O=C1C2CCCN2C(=O)N1CCCCN1CCN(c2cccc(C(F)(F)F)c2)CC1 (stereo not given) | -13.4% | –
O=C(NC1CCCC1)C1CCN(C(=O)Nc2cccc(Cl)c2)CC1 | -13.1% | –
COc1ccc(CC(=O)N/N=C(\C)c2ccccn2)cc1 | – | 7.08 µM (active)
COC(=O)c1ccc(C(=O)OC)c(NC(=S)N2CCN(c3cc(Cl)ccc3C)CC2)c1 | -19.9% | –
O=C(NCCCN1CCCCC1)C1CC(=O)N(CCc2ccccc2)C1 (stereo not given) | -16.4% | –
O=C(CCC(=O)N/N=C/c1ccc(Br)o1)N/N=C/c1ccc(Br)o1 | -1.84% | –
O=C(Cc1ccc(F)cc1)N/N=C/c1ccc2c(c1)OCO2 | -4.2% | –
O=C(CSCc1ccccc1)N1CCc2ccccc21 | 0.446% | –
CCOc1cc(C)ccc1OCc1nnc(SCC(=O)Nc2cccc(C(=O)O)c2)n1-c1ccccc1 | -3.43% | –
CCN(CC)CC(=O)Nc1sc2c(c1C(=O)c1ccccc1C)CCC2 | – | 7.08 µM (active)
Cc1ccc(-c2c3c(=O)n(C)c(=O)n(C)c3cn2-c2ccccc2O)cc1 | -11.2% | –
CCOc1cc(C2/C(=C(/O)c3ccc(S(=O)(=O)N4CCCCC4)cc3)C(=O)C(=O)N2CCOC)ccc1O (stereo not given) | 3.43% | –
O=C(O)c1ccc(N/N=C/c2ccc3ncccc3c2)cc1 | – | 0.398 µM (active)
COCCCNC(=S)N1CCN(c2nc(-c3cccc(OC)c3)cs2)CC1 | 19.9% | –
O=S(=O)(c1cc(Cl)ccc1Cl)N1CCN(Cc2ccco2)CC1 | 19.3% | –
O=C(Nc1ccc(O)cc1)c1ccc(NC(=O)c2ccco2)cc1 | 7.16% | –
Cn1c(=O)n(C)c2cc(/C=N/NC(=O)c3cccc(Br)c3)ccc21 | -10.1% | –
N#C/C=C/N1CCN(Cc2ccc3c(c2)OCO3)CC1 | 1.29% | –
